Experimental data from PubChem BioAssay (NCI).
Several values for one entry are separate records, joined by “and”; a condition that tells them apart may be missing. Identical values can stand only once. The panel holds about 83,000 compounds, 20% with a hit somewhere; the sample as a whole holds those more often.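 Each cell line was grown in a 96-well plate and treated with one concentration of compound for 48 hours. Values below 10 were considered active.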 Values without a mark were called inactive. Activity calls are given as the source filed them.

Test system: MDA-MB-468 breast
Experiment: NCI-60 one-dose screen, 48 h (100 = growth as untreated, 0 = no growth, -100 = all killed)
Settings: 10 µM unless noted

SMILES	growth
CCOC(=O)C1=C(C)NC(=S)NC1c1ccccc1 (configuration not stated)	98.3%
N#CCC1CCCC1	97.4%
CCc1cccc2c1S/C(=C/c1ccc(Cl)cc1)C2=O	93.6%
NC1=NN(c2ccccc2)C(=O)/C1=C/c1ccc(Cl)cc1	114%
NS(=O)(=O)c1ccc(N2N=C(c3ccc(Br)cc3)CC2c2cn(-c3ccccc3)nc2-c2ccc(Cl)cc2)cc1 (configuration not stated)	112%
CN(C)c1ccc(/C=C/c2ccnc3ccccc23)cc1N	5.88% (active)
COc1cc(-c2nc3ccc(-c4nnc(SCC(=O)Nc5ccc(C(C)=O)cc5)o4)cc3[nH]2)cc(OC)c1OC	101%
CCOC(C)=N	117%
COc1ccc(NC(=O)c2sc3nc(C)c(C(C)=O)cc3c2N)cc1	91.8%
CCOC(=O)N/N=C/c1ccc(OC)c(OC)c1	97.6%
Cc1cc(=O)oc2cc(OCCCOc3ccc(/C=C/C(=O)Nc4ccc(Cl)cc4)cc3)ccc12	73.9%
C=C(C)COc1ccc(C(C)(C)C)cc1	91.2%
COc1cc2oc(-c3cccc(C(=O)Nc4ccc(C#N)cc4)c3)cc(=O)c2c(O)c1OC	77.3%
CC(=O)c1sc2sc(C(C)=O)c(C)c2c1C	61.4%
C=C(C)[C@@H]1CC[C@]2(C(=O)OCCOCCOCC[P+](c3ccccc3)(c3ccccc3)c3ccccc3)CC[C@]3(C)[C@H](CC[C@@H]4[C@@]5(C)CC[C@H](OC(=O)C(Cl)Cl)C(C)(C)[C@@H]5CC[C@]43C)[C@@H]12	-53.7% (active)
O=C1/C(=C\c2cccn2Cc2ccccc2)c2ccccc2N1c1c(Cl)cccc1Cl	-77.5% (active)
COc1ccc(-c2nc(NN)c3c(C)nn(-c4ccc(F)cc4)c3n2)cc1	25.8%
Nc1nc(N)c2c(n1)NC(c1sc(Cl)nc1Cl)CC(c1ccc3c(c1)OCO3)=N2 (configuration not stated)	-13.3% (active)
COc1cc(OC)c2sc(-c3ccc(-n4cncc4-c4ccc(N)cc4)cc3)nc2c1	67.3%
Cc1c(C(N)=O)sc2nc(SCC(=O)Nc3ccc(Cl)cc3)n(-c3ccccc3)c(=O)c12	106%
CCOC(=O)c1[nH]c(=O)c2c(C)nc(-c3ccccc3)cc2c1O	92.9%

SMILES	growth
COc1cc(OC)c(C2C(Cl)C(=O)N2Nc2ncnc3ccccc23)cc1OC (configuration not stated)	92.5%
COc1cc2ncnc(Nc3ccc(F)c(Cl)c3)c2cc1OCC(=O)N1CCCCC1	-41.9% (active)
Cc1ccc(S(=O)(=O)n2cc(C(=O)C(=O)N3CCCCC3)c3ccccc32)cc1	40.2%
O=C1Nc2ccccc2C12Nc1cc(Cl)ccc1S2 (configuration not stated)	105%
O=C1Nc2ccccc2C1=NC1CCCCC1	102%
CCOC(=O)c1ccc2[nH]c(O)c(C(=Nc3ccc(N(C)C(=O)CN4CCN(C)CC4)cc3)c3ccccc3)c2c1	-84.4% (active)
O=C(N/N=C/c1cc2ccccc2nc1Cl)c1cc(-c2nc3ccccc3[nH]2)nc2ccccc12	98.5%
Cn1cc(-c2csc(-c3cccc(F)c3)n2)c2cccnc21	-49.6% [100 µM] (active)
O=[N+]([O-])c1ccc(-c2nc(N(CCO)CCO)c3ccccc3n2)o1	-73.5% (active)
CC(=O)/C=C/c1cc2cc(Cl)ccc2[nH]c1=O	82.9%
COc1cc2cn3c4ccc(O)cc4nc(N)c3c2cc1OC	-32.3% (active)
COc1cc2nnc3c4cccnc4[nH]c3c2cc1OC	-69.9% (active)
C#CCn1cnc2c(Nc3cccc(NC(=O)CCl)c3)ncnc21	23.5%
COc1cc(-c2nccc3cc4c(cc23)OCO4)cc(OC)c1OC	-6.2% (active) and 5.32% (active)
O=c1c2ccccc2nc2n1Cc1nc3ccccc3c(=O)n1C2	90.6%
COc1ccc(/C=C2\C(=O)N(C(=O)c3csc(NC(C)=O)n3)N=C2C)cc1	112%
O=C(/C=C/c1cccc(Cl)c1Cl)Nc1ncc(Cc2ccccc2Cl)s1	10.4%
COC(=O)c1ccc(NC2=C/C(=N/S(=O)(=O)c3ccc(C(=O)O)cc3)c3ccccc3C2=O)cc1	-37.4% (active)
NCCNc1nc2ccccc2c2c(=O)c3cc(F)ccc3sc12	67.2%
CCN1C(=O)N(c2ccccc2)C2NC(=S)N(/N=C/C=C/c3ccccc3OC)C21 (configuration not stated)	2.35% (active)
Cc1cc(C(C)(C)C)ccc1S	104%
